{"source": "PubChem BioAssay (NCI)", "note": "Compounds without any hit were thinned out: in the full panel of roughly 83,000, 20% have a hit.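 Values shown are percent growth following 48 h exposure of cells in 96-well plates to a single concentration of compound; below 10 was considered active.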 A number with no mark means an inactive call. Active and inactive are the calls of the source.", "data": [{"tested_on": "OVCAR-5 ovarian", "experiment": "NCI-60 one-dose screen, 48 h (100 = growth as untreated, 0 = no growth, -100 = all killed)", "details": "10 µM unless noted", "values": [{"smiles": "CCOC(=O)CO", "growth": "105%"}, {"smiles": "COc1cc(C(=O)NC(=S)NCc2ccncc2)cc(OC)c1OC", "growth": "107%"}, {"smiles": "Cc1ccc(C)c(CCO)c1", "growth": "97%"}, {"smiles": "CC(=O)CSc1ncnc2nc[nH]c12", "growth": "95.8%"}, {"smiles": "CCOC(OCC)C(=O)c1ccccc1", "growth": "94.1%"}, {"smiles": "CCCCCCCCCCCCCCCCOc1ccccc1NC(=O)CC(C)=O", "growth": "102%"}, {"smiles": "CC1(c2ccccc2)CO1", "note": "(stereo not given)", "growth": "97.5%"}, {"smiles": "Cc1ccc(C)c(CN(C)C)c1O", "growth": "102%"}, {"smiles": "O=Cc1ccc(O)c(O)c1", "growth": "96.2%"}, {"smiles": "C/C(=N\\N=C(/C)c1cccc([N+](=O)[O-])c1)c1cccc([N+](=O)[O-])c1", "growth": "97.9%"}, {"smiles": "Cc1nc(C)c(C(=O)O)cc1C(=O)O", "growth": "97.5%"}, {"smiles": "CCN(CC)CCCC(C)NC(=S)N/N=C(\\C)c1ccccn1", "note": "(stereo not given)", "growth": "55.1%"}, {"smiles": "NC(CSSCC(N)C(=O)O)C(=O)O", "note": "(stereo not given)", "growth": "-5.59% (active)"}, {"smiles": "Cc1cc(Cc2ccccc2)c(O)c(Cc2ccccc2)c1", "growth": "88.2%"}, {"smiles": "NNc1ncnc2nc[nH]c12", "growth": "63.7%"}, {"smiles": "CCN(C(=O)Nc1ccccc1Cl)c1ccccc1", "growth": "97.1%"}, {"smiles": "Cc1ccc(O)c(N)c1", "growth": "115%"}, {"smiles": "CC(C)(C)NCCC(O)c1cc(C(F)(F)F)nc2c(C(F)(F)F)cccc12", "note": "(stereo not given)", "growth": "77.8%"}, {"smiles": "CC1CC2C3CCC4=CC(=O)CCC4(C)C3CCC2(C)C1(O)C(=O)CO", "note": "(stereo not given)", "growth": "104%"}, {"smiles": "c1cc(CNCCNCc2ccncc2)ccn1", "growth": "115%"}, {"smiles": "CC(C)Sc1ncnc2nc[nH]c12", "growth": "101%"}, {"smiles": "Cc1cc2nc(C)c(C)nc2cc1C", "growth": "95.3%"}, {"smiles": "COc1cccc(N=CNc2cccc(OC)c2)c1", "growth": "103%"}, {"smiles": "Cc1c(Cl)cccc1NC(=S)NC(=O)c1ccccc1", "growth": "109%"}, {"smiles": "Cc1[nH]c(=S)[nH]c(=O)c1C", "growth": "101%"}, {"smiles": "COc1cc(-c2ccc(NC(=O)CC(C)=O)c(OC)c2)ccc1NC(=O)CC(C)=O", "growth": "98.3%"}, {"smiles": "Clc1ncnc2nc[nH]c12", "growth": "101%"}, {"smiles": "CN(C)c1ncnc2c1cnn2C", "growth": "97.5%"}, {"smiles": "CC1CC(C)S(=O)(=O)C1", "note": "(stereo not given)", "growth": "108%"}, {"smiles": "Cc1cc(C(=O)NN)c(C#N)c(=O)[nH]1", "growth": "106%"}]}, {"tested_on": "OVCAR-4 ovarian", "experiment": "NCI-60 one-dose screen, 48 h (100 = growth as untreated, 0 = no growth, -100 = all killed)", "details": "10 µM unless noted", "units": {"growth": "%"}, "values": [{"smiles": "O=C(OCc1ccccc1)n1nnc2ccccc21", "growth": 92.3}, {"smiles": "COC1(OC)C2(Cl)C(Cl)=C(Cl)C1(Cl)C1COCC12", "note": "(stereo not given)", "growth": 97.7}, {"smiles": "CCOC(=O)CO", "growth": 111}, {"smiles": "Nc1ncnc2c1ncn2C1OC(CO)C2OC21", "note": "(stereo not given)", "growth": 109}, {"smiles": "CC(C)(C)[Si](C)(C)OCC1OC(n2cnc3c(N)ncnc32)CC1OS(C)(=O)=O", "note": "(stereo not given)", "growth": 108}, {"smiles": "CC(=O)CSc1ncnc2nc[nH]c12", "growth": 66.9}, {"smiles": "O=Cc1ccc(O)c(O)c1", "growth": 97.1}, {"smiles": "C/C(=N\\N=C(/C)c1cccc([N+](=O)[O-])c1)c1cccc([N+](=O)[O-])c1", "growth": 42.1}, {"smiles": "Cc1nc(C)c(C(=O)O)cc1C(=O)O", "growth": 122}, {"smiles": "COc1ccc(-c2csc(NC(=O)Nc3nc(-c4ccc(OC)cc4)cs3)n2)cc1", "growth": 79}, {"smiles": "NC(CSSCC(N)C(=O)O)C(=O)O", "note": "(stereo not given)", "growth": 35.4}, {"smiles": "NNc1ncnc2nc[nH]c12", "growth": 44.6}, {"smiles": "CCCOCc1cn[nH]n1", "growth": 110}, {"smiles": "Cc1ccc(O)c(N)c1", "growth": 111}, {"smiles": "CC(C)Sc1ncnc2nc[nH]c12", "growth": 115}, {"smiles": "NNC(=O)CCCCl", "growth": 106}, {"smiles": "Clc1ncnc2nc[nH]c12", "growth": 103}, {"smiles": "CN(C)c1ncnc2c1cnn2C", "growth": 102}, {"smiles": "Cc1cc(C(=O)NN)c(C#N)c(=O)[nH]1", "growth": 107}]}, {"tested_on": "SK-OV-3 ovarian", "experiment": "NCI-60 one-dose screen, 48 h (100 = growth as untreated, 0 = no growth, -100 = all killed)", "details": "10 µM unless noted", "units": {"growth": "%"}, "values": [{"smiles": "O=C(OCc1ccccc1)n1nnc2ccccc21", "growth": 112}, {"smiles": "COC1(OC)C2(Cl)C(Cl)=C(Cl)C1(Cl)C1COCC12", "note": "(stereo not given)", "growth": 96}, {"smiles": "CCOC(=O)CO", "growth": 109}, {"smiles": "Nc1ncnc2c1ncn2C1OC(CO)C2OC21", "note": "(stereo not given)", "growth": 105}, {"smiles": "CC(C)(C)[Si](C)(C)OCC1OC(n2cnc3c(N)ncnc32)CC1OS(C)(=O)=O", "note": "(stereo not given)", "growth": 101}, {"smiles": "Cc1ccc(C)c(CCO)c1", "growth": 100}, {"smiles": "CCOC(OCC)C(=O)c1ccccc1", "growth": 105}, {"smiles": "CCCCCCCCCCCCCCCCOc1ccccc1NC(=O)CC(C)=O", "growth": 111}, {"smiles": "CC1(c2ccccc2)CO1", "note": "(stereo not given)", "growth": 107}, {"smiles": "Cc1ccc(C)c(CN(C)C)c1O", "growth": 107}, {"smiles": "Cc1nc(C)c(C(=O)O)cc1C(=O)O", "growth": 104}, {"smiles": "CCN(CC)CCCC(C)NC(=S)N/N=C(\\C)c1ccccn1", "note": "(stereo not given)", "growth": 52.3}, {"smiles": "COc1ccc(-c2csc(NC(=O)Nc3nc(-c4ccc(OC)cc4)cs3)n2)cc1", "growth": 116}, {"smiles": "Cc1cc(Cc2ccccc2)c(O)c(Cc2ccccc2)c1", "growth": 102}, {"smiles": "CCCOCc1cn[nH]n1", "growth": 109}, {"smiles": "CCN(C(=O)Nc1ccccc1Cl)c1ccccc1", "growth": 113}, {"smiles": "CC(C)(C)NCCC(O)c1cc(C(F)(F)F)nc2c(C(F)(F)F)cccc12", "note": "(stereo not given)", "growth": 89.3}, {"smiles": "CC1CC2C3CCC4=CC(=O)CCC4(C)C3CCC2(C)C1(O)C(=O)CO", "note": "(stereo not given)", "growth": 102}, {"smiles": "c1cc(CNCCNCc2ccncc2)ccn1", "growth": 104}, {"smiles": "Cc1cc2nc(C)c(C)nc2cc1C", "growth": 99.5}, {"smiles": "NNC(=O)CCCCl", "growth": 123}, {"smiles": "COc1cccc(N=CNc2cccc(OC)c2)c1", "growth": 103}, {"smiles": "Cc1c(Cl)cccc1NC(=S)NC(=O)c1ccccc1", "growth": 95.2}, {"smiles": "Cc1[nH]c(=S)[nH]c(=O)c1C", "growth": 106}, {"smiles": "COc1cc(-c2ccc(NC(=O)CC(C)=O)c(OC)c2)ccc1NC(=O)CC(C)=O", "growth": 101}, {"smiles": "CC1CC(C)S(=O)(=O)C1", "note": "(stereo not given)", "growth": 120}]}]}
